Source: PubChem BioAssay
The source made the active and inactive calls. Unless noted, the rule behind the calls is not given here.

Tests used:
[1] = tested on: XIP peptide (Xip251-270) binding; experiment: small-molecule binders of XIP peptide, primary screen, biochemical, small-molecule microarray, fluorescence 635/667 nm, 0.1 µg/mL protein (AID 1182); settings: fluorescent protein binding, 635 nm, higher = more signal, called active from +8 up or from −8 down
[2] = tested on: XIP peptide (Xip251-270); experiment: small-molecule binders of XIP peptide, primary screen, biochemical, small-molecule microarray, fluorescence 635/667 nm, 0.5 µg/mL protein (AID 1183); settings: small-molecule microarray binding, fluorescence 635 nm; higher = more signal
[3] = Plasmodium falciparum growth inhibition, primary screen, strain 3D7, DAPI fluorescence, 100 nL (AID 1184);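 note: parasites grown inside human red blood cells in medium with human serum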; settings: P. falciparum 3D7 growth, 3 d, higher = more signal
[4] = molecular target: Homeobox protein Hox-A13 (Mus musculus) (UniProt Q62424); experiment: inhibitors of HoxA13-DNA binding, primary screen, biochemical, fluorescence polarization, labeled oligonucleotide (AID 1185); settings: 15 min, higher = more signal, called active from +8 up or from −8 down
[5] = inhibitors of hydroxyurea-induced Chk1 phosphorylation, primary screen, imaging, HeLa, phospho-Chk1 antibody, percent positive cells (AID 1186); settings: hydroxyurea-induced phospho-Chk1 immunofluorescence imaging, higher = more signal
[6] = inhibitors of hydroxyurea-induced Chk1 phosphorylation, primary screen, imaging, HeLa, phospho-Chk1 nuclear intensity (AID 1187); settings: hydroxyurea-induced phospho-Chk1 immunofluorescence imaging, higher = more signal

Homeobox protein Hox-A13 (Mus musculus), sequence (Q62424 whole entry, looked up): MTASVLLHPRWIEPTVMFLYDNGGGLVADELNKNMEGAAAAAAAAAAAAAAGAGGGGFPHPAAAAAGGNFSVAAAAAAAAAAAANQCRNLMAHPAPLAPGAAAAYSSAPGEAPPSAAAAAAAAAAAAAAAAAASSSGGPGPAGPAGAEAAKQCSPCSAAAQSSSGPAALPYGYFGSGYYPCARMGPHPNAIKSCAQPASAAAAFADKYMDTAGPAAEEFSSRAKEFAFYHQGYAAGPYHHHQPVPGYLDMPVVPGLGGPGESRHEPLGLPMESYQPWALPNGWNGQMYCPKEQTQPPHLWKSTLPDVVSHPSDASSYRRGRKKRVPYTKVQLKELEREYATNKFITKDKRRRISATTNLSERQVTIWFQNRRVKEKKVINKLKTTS

| SMILES | composite z-score [1] | composite z-score [2] | z-score [3] | z-score [4] | z-score [5] | z-score [6] |
| --- | --- | --- | --- | --- | --- | --- |
| CC(C)NC(=O)[C@@]1(c2ccc([N+](=O)[O-])cc2)CC(=O)N(C(C)C)[C@@H]1c1ccc(CO)cc1 | 0.508 (inactive) | 0.316 | 0.468 | -2 (inactive) | -0.403 (inactive) | -0.102 (inactive) |
| CC(C)C(O)C1C=CC2C(=O)N(C)C(=O)C2N1N1CCCCC1 (stereo unspecified) | -0.335 (inactive) | 0.855 | 0.998 | -4.51 (inactive) | 0.604 (inactive) | 0.171 (inactive) |
| [N-]=[N+]=NCc1ccccc1C[C@]1(C(=O)N2CCOCC2)N=C(c2ccc(OCCCO)cc2)O[C@H]1c1ccccc1 | 0.855 (inactive) | 0.21 | -2.38 | -6.01 (inactive) | -0.638 (inactive) | -0.71 (inactive) |
| CCOC(=O)C1=CC[C@@H](c2cccc(Cl)c2)N(S(=O)(=O)c2ccc(C)cc2)[C@H]1c1ccc(C#N)cc1 | 0.197 (inactive) | 0.73 | -2.12 | 1.05 (inactive) | 0.645 (inactive) | -0.118 (inactive) |
| CC(C)(C)OC(=O)CC[C@]1(C(=O)NCC(O)CO)N=C(c2ccc(OCCCO)cc2)O[C@H]1c1ccccc1CN=[N+]=[N-] (stereo partly specified) | 3.09 (inactive) | 0.878 | -0.121 | -5.33 (inactive) | -0.029 (inactive) | 0.402 (inactive) |
| O=S(=O)(NCCCO)c1ccc(Br)cc1 | -0.2 (inactive) | 0.0425 | 0.327 | 0.533 (inactive) | -0.868 (inactive) | -0.953 (inactive) |
| COC(=O)[C@@]1(Cc2ccc(F)cc2)[C@H]2c3cc(C(=O)N(C)C)n(CCCNc4ccc(C(F)(F)F)cc4Cl)c3C[C@H]2CN1C(=O)c1ccccc1 | 0.915 (inactive) | 0.557 | -1.39 | -0.925 (inactive) | 0.456 (inactive) | -0.225 (inactive) |
| CC(=O)N1Cc2ccccc2C[C@@]2(N=C(c3ccc(OCCCO)cc3)O[C@H]2c2ccccc2)C1=O | 1.11 (inactive) | 0.887 | -2.24 | -3.3 (inactive) | -0.662 (inactive) | -0.681 (inactive) |
| COCCCNC(=O)[C@@]1(Cc2ccccc2I)c2ccccc2C(=O)N(Cc2ccccc2)[C@H]1c1ccc(CO)cc1 | 0.433 (inactive) | 0.736 | -1.04 | -4.39 (inactive) | -0.0143 (inactive) | 0.371 (inactive) |
| [N-]=[N+]=NCc1ccccc1C[C@]1(C(=O)NCC(O)CO)COC(c2ccc(OCCCO)cc2)=N1 (stereo partly specified) | 0.54 (inactive) | 0.376 | -2.04 | -4.94 (inactive) | -0.0874 (inactive) | -0.341 (inactive) |
| [N-]=[N+]=Nc1ccccc1[C@@H]1OC(c2ccc(OCCCO)cc2)=N[C@]1(CCS(=O)(=O)c1ccccc1)C(=O)N1CCCCC1 | 1.32 (inactive) | 0.574 | -2.23 | -2.67 (inactive) | 0.0919 (inactive) | -0.121 (inactive) |
| CCCC[C@H]1OB(O)C[C@H]2C1=C(C)Cn1c(=O)n(-c3ccccc3)c(=O)n12 | -0.0734 (inactive) | 0.116 | -2.15 | -0.581 (inactive) | -0.705 (inactive) | -0.679 (inactive) |
| C=CCN1Cc2ccccc2C[C@@]2(COC(c3ccc(OCCCO)cc3)=N2)C1=O | 0.415 (inactive) | 0.793 | -1.85 | -3.96 (inactive) | -0.221 (inactive) | -0.208 (inactive) |
| COCCOC(=O)N1C(=O)[C@@]2(c3cc(C#CC4(O)CCCCCC4)ccc31)[C@H](c1ccc(O)cc1)N1[C@H](c3ccccc3)[C@H](c3ccccc3)OC(=O)[C@H]1[C@@H]2C(=O)N1CCc2cc(OC)c(OC)cc2C1 | -0.455 (inactive) | 0.839 | 0.0635 | -0.954 (inactive) | -0.404 (inactive) | -0.466 (inactive) |
| O=C1O[C@@H](c2ccccc2)[C@@H](c2ccccc2)N2[C@@H](c3ccc(O)cc3)[C@]3(C(=O)Nc4ccc(C#CCCO)cc43)[C@@H](C(=O)N3CCCCCCC3)[C@H]12 | 0.868 (inactive) | 0.876 | -1.1 | 1.7 (inactive) | -0.149 (inactive) | -0.56 (inactive) |
| O=c1cccc(-c2cccc3ccccc23)o1 | -0.738 (inactive) | 0.454 | -0.796 | -1.69 (inactive) | -0.715 (inactive) | -1.06 (inactive) |
| Cc1ccc(S[C@]2(C(=O)NCC(C)C)CC(=O)N(Cc3ccccc3)[C@@H]2c2ccc(CO)cc2)cc1 | 1.34 (inactive) | 0.404 | -0.894 | -2.95 (inactive) | 0.306 (inactive) | -0.141 (inactive) |
| [N-]=[N+]=NCc1ccccc1[C@H]1OC(c2ccc(OCCCO)cc2)=N[C@@]1(Cc1ccccc1)C(=O)NCC(O)CO (stereo partly specified) | 0.701 (inactive) | 0.306 | -2.48 | -3.47 (inactive) | 0.105 (inactive) | 0.231 (inactive) |
| CCOC(=O)C[C@H]1[C@H](OC(=O)c2ccc(C(=O)c3ccccc3)cc2)[C@@H](NC(=O)c2ccc3ccccc3n2)c2cc(OCCCO)ccc2N1C(=O)c1ccc2ccccc2n1 | 0.545 (inactive) | 0.613 | -2.55 | -2.61 (inactive) | 0.226 (inactive) | 0.194 (inactive) |
| C=CCOC(=O)[C@H]1[C@@H]2C(=O)O[C@@H](c3ccccc3)[C@@H](c3ccccc3)N2[C@@H](c2ccc(OCCOC(=O)[C@H]3C[C@H]4C(=O)N[C@@H](CCCC[N+](C)(C)C)C(=O)N4[C@H]3c3ccc(O)cc3)cc2)[C@]12C(=O)Nc1ccccc12 | -0.436 (inactive) | 0.487 | 1.04 | 6.97 (inactive) | -0.179 (inactive) | -0.219 (inactive) |
| COC(=O)[C@@]1(Cc2ccccc2)[C@H]2c3cc(C(=O)N(C)C)n(Cc4cc(F)c(F)c(F)c4)c3C[C@H]2CN1C(=O)c1ccccc1 | -0.218 (inactive) | 0.0006 | -1.52 | -4 (inactive) | -0.217 (inactive) | -0.227 (inactive) |
| CN(C)CCCC[C@@H]1NC(=O)[C@@H]2C[C@H](C(=O)NCCCCCN)[C@H](c3ccc(O)cc3)N2C1=O | 0.633 (inactive) | 0.433 | 0.336 | -1.21 (inactive) | -0.538 (inactive) | -0.472 (inactive) |
| COc1ccc(C#Cc2ccc3c(c2)[C@]2(C(=O)N3)[C@H](C(=O)N3CCN(c4ncccn4)CC3)[C@H]3C(=O)O[C@H](c4ccccc4)[C@H](c4ccccc4)N3[C@@H]2c2ccc(O)cc2)cc1 | -0.219 (inactive) | 0.734 | -1.08 | -0.983 (inactive) | -0.247 (inactive) | -0.298 (inactive) |
| C=CC[C@]1(C(=O)NCCN2CCOCC2)N=C(c2ccc(OCCCO)cc2)O[C@H]1c1ccccc1N=[N+]=[N-] | 3.25 (inactive) | 0.819 | -2.27 | -3.35 (inactive) | -0.56 (inactive) | -0.265 (inactive) |
| C=C(COC)/C(=C/C[C@H](OC(C)=O)c1ccccc1OCCO)c1cnc2ccccc2c1 | 0.384 (inactive) | 0.0219 | -2.82 | -5.24 (inactive) | 0.134 (inactive) | 0.19 (inactive) |
| CC(C)NC(=O)[C@@H]1c2ccccc2C(=O)N(C2CCCCC2)[C@H]1c1ccc(CO)cc1 | 0.457 (inactive) | 0.254 | -0.361 | -2.65 (inactive) | -0.0625 (inactive) | -0.237 (inactive) |
